MsrA inhibitor: bovine MsrA inhibition | purified bovine MsrA, absorbance read-out | 360,000 tested, 0.75% active | inhibition, % at 15.5 µM; in the data active = inhibition above about 4.5%;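 note: 0% = vehicle wells with enzyme and 100% = reference inhibitor wells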
MsrA act: activates bovine MsrA enzyme; purified bovine MsrA, absorbance read-out; activation, % at 10.6 µM; 360,000 tested, 0.3% active; in the data active = activation above about 7.5%;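 note: 0% = vehicle and 100% = reference activator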
SMARCA2 activ: activators of SMARCA2 function; MG213 cells, MMTV-luciferase reporter, dexamethasone, overnight; activation, % at 9.1 µM; 370,000 tested, 1% active; AID 652017; in the data active = activation above about 7.8%;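 note: 0% = vehicle wells and 100% = reference activator wells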
ABCB6 inh 2: inhibitors of human ABC transporter ABCB6 | 360,000 tested, 0.19% active | K562-ABCB6 porphyrin accumulation, flow cytometry, 1 h; hits give low values | fluorescence ratio to DMSO, % at 10 µM | Q9NP58;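 active = fluorescence ratio to DMSO below 75%, the collection mean minus 3 SD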;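 note: signal is porphyrin accumulated inside mitochondria; 100% equals median channel fluorescence of DMSO control wells; lower ratio means ABCB6 inhibition with less porphyrin fluorescence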
Target sequence (Q9NP58 whole entry, looked up): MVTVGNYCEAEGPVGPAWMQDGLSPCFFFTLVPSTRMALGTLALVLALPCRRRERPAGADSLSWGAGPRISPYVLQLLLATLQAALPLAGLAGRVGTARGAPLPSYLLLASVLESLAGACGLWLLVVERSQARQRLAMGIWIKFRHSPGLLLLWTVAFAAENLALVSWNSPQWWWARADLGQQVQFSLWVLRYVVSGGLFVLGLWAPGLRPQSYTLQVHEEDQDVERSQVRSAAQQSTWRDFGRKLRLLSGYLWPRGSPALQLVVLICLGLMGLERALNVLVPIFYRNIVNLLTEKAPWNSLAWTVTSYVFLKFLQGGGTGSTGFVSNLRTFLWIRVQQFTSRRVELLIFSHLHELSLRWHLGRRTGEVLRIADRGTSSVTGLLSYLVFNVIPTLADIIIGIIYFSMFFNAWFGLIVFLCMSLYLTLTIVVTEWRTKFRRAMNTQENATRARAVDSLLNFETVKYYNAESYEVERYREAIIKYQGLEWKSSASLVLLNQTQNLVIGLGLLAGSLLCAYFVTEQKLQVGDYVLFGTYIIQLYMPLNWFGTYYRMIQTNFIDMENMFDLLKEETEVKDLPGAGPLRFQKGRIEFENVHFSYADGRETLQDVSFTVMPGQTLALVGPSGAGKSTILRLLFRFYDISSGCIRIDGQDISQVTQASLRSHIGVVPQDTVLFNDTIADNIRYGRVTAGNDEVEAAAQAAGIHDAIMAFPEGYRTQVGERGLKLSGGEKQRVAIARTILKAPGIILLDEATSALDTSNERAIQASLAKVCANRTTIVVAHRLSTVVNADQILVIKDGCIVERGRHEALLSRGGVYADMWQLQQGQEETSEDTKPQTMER
* marks the source's active call; other numbers are inactive results; . = no result shown. This is a sample that favours compounds with a hit; in the whole collection about 2.1% have one here.

SMILES | MsrA inhibitor | MsrA act | SMARCA2 activ | ABCB6 inh 2
Cc1cccc(NC(=O)CSc2nnc(-c3ccco3)c(-c3ccco3)n2)c1 | 4.9* | -10 | 4 | 104
O=S(=O)(/C=C/c1ccccc1)N1CCN(c2cccc(Cl)c2)CC1 | 1 | -3 | 0 | 69*
COc1cccc(C(=O)Oc2ccc(/C=N/Nc3ccc(C(=O)O)cc3)cc2OC)c1 | 4.6* | -5 | 2 | 89
COc1ccc(Cn2cc(CN3CC=CS3(=O)=O)nn2)cc1 | . | . | -1 | .
Cc1cc(/C=C(\C#N)C(=O)NCC2CCCO2)c(C)n1-c1ccc(Cl)cc1 (centres undefined) | 4 | -3 | 6 | 107
COc1ccc(/C=C/C(=O)c2ccc[nH]2)c(OC)c1OC | 4.6* | -2 | 0 | 94
c1csc(CNCCCN2CCOCC2)c1 | 0 | -3 | 0 | 102
CN1CCN(C/C(=C2/N=C(c3ccccc3)OC2=O)N(C)C)CC1 | 4.6* | -4 | -4 | 98
Cn1cccc1CC(=O)N/N=C\c1c2ccccc2cc2ccccc12 | 1 | -8 | -1 | 73*
O=C1N=C(N2CCCCC2)S/C1=C\c1ccc(Cl)cc1 | 1 | -3 | -1 | 97
COc1ccc(NC(=O)C2CCN(S(=O)(=O)c3ccc(C)cc3)CC2)cc1OC | 0 | -4 | -4 | 74*
COc1ccc(/C=C/C(=O)NC(=S)Nc2ccc(S(=O)(=O)Nc3ccc(OC)nn3)cc2)cc1 | 4 | -6 | -1 | 98
CCCCCc1c(-c2cccc(F)c2)ncn1CCc1ccccc1OC | 2 | -2 | -5 | 112
O=C(c1ccccc1NS(=O)(=O)c1ccc([N+](=O)[O-])cc1[N+](=O)[O-])N1O[C@@H]2C=C[C@H]1C2 | 7.2* | -4 | -3 | 102
C=CCN(C(=O)[C@@H](C)[C@@H](O)c1ccc2ccccc2c1)c1ccccc1 | . | . | -2 | .
CCCCS(=O)(=O)/C=C\C=C/S(=O)(=O)CCCC | . | -12 | . | 69*
O=C(NC1CCCCN(Cc2cccc(C(F)(F)F)c2)C1=O)c1ccc(F)c(F)c1 (centres undefined) | . | . | -1 | .
Cc1ccc(NC(=O)/C(=C/c2cccc([N+](=O)[O-])c2)NC(=O)C2CCCCC2)cc1 | 1 | -7 | -1 | 72*
Cc1ccc(S(=O)(=O)/N=C2/NC(=O)/C(=C/c3ccccc3)S2)cc1 | 4.6* | -4 | 0 | 102
COC(=O)C(NC(=O)c1ccccc1)=C1CCCCC1 | 2 | 5 | 1 | 74*
Cn1c2ccccc2c(=O)c2c(=O)n(CCCc3ccccc3)cnc21 | . | . | 1 | .
CCCCOCCCNC(=O)C[C@@H]1C[C@@]2(C(=O)OCC)CCC=C2N(Cc2ccccc2)C1=O | 1 | -2 | 1 | 96
CCN(CC)c1ccc(/C=N/NC(=O)OC)c(O)c1 | 7.2* | -3 | 3 | 100
O=S1(=O)c2c(NCc3ccco3)cccc2Oc2ccccc2CN1Cc1cn(Cc2ccc(C(F)(F)F)cc2)nn1 | . | . | -4 | .
CC(C)(C)C(C(=O)NC1CCCC1)N1CCN(c2ncccc2C#N)CC1 (centres undefined) | -1 | . | -3 | .
SMILES | MsrA inhibitor | MsrA act | SMARCA2 activ | ABCB6 inh 2
CC(C)c1ccc(C2NC(=S)NC3=C2C(=O)CCC3)cc1 (centres undefined) | 2 | 2 | -2 | 69*
CC(=O)Nc1ccc(-c2ccnc3c2CC(C)(C(=O)Nc2cccc(C(C)=O)c2)O3)cc1 (centres undefined) | 2 | -2 | -2 | 102
Cc1ccc(S(=O)(=O)N2CCCC2c2cccc3[nH]cc(C)c23)cc1 (centres undefined) | . | . | -1 | .
CN1CCN(C(=O)CCN2C(=O)/C(=C/c3ccccc3Cl)SC2=S)CC1 | 1 | -6 | 7.9* | 100
C[C@H]1[C@H](c2ccccc2)Oc2cccc(N3CCCC3)c2S(=O)(=O)N1Cc1cccc(F)c1 | 0 | . | -1 | .
COc1cc2c(cc1OC)-c1cc(Nc3ccc(C(=O)O)cc3)nc(=O)n1CC2 | 4 | -8 | -1 | 102
C=CCOn1c(=O)c(-c2cc3ccccc3o2)[n+]([O-])c2ccccc21 | 0 | -4 | 7.9* | 103
O=C(O)COn1c(-c2ccccc2)nc2ccc([N+](=O)[O-])cc21 | 4 | -1 | 7.8* | 103
CCOC(=O)[C@]12CCCCC/C=C\1N(CCc1ccc(Cl)cc1)C(=O)[C@H]2CC(=O)NCCCOC | . | . | -1 | .
Cc1nn(C)cc1NC(=O)C[C@H]1CC[C@H]2[C@@H](COc3ccc(NC(=O)Nc4ccccc4)cc3C(=O)N2C)O1 | . | . | -2 | .
C/C(=N\O)c1sc(-c2ccccc2)nc1C | 1 | -5 | 7.9* | 95
Cc1ccc(NC(=O)c2ccc([N+](=O)[O-])o2)c(C)c1 | 1 | -4 | 7 | 97
CCCCn1cnc2sc(-c3ccccc3)cc2c1=O | 1 | -2 | 7.8* | 91
CN(C)C(CNS(=O)(=O)c1cc([N+](=O)[O-])ccc1Cl)c1ccco1 (centres undefined) | 0 | -1 | 7.8* | 96
O=C1N/C(=N\N=C\c2ccco2)SC1Cc1ccccc1[N+](=O)[O-] (centres undefined) | 4.6* | -5 | 0 | 98
O=c1[nH]c(/C=C\c2ccc(O)c(Cl)c2)nc(O)c1[N+](=O)[O-] | 4.6* | -2 | -1 | 101
CC(C)c1cc(C(=O)N(C2CCCCC2)C2CCCCC2)no1 | . | . | 0 | .
COc1ccc(/C=C(\C#N)C(=O)OCC(=O)Nc2ccc(-c3nc4ccc(C)cc4s3)cc2)cc1 | 0 | -3 | 7.8* | 92
CCc1ccc(/C=C2/SC(=S)N(CC(=O)Nc3nc4ccccc4s3)C2=O)cc1 | 0 | 13* | -1 | 110
Cc1[nH]n(-c2ccc([N+](=O)[O-])cc2)c(=O)c1C=NCCN1CCN(C(=O)c2ccccc2)CC1 | 4.8* | -3 | -3 | 97
Cc1ccc(Cn2cc(CN3[C@H](Cc4ccccc4)COc4cc(Br)ccc4S3(=O)=O)nn2)cc1 | . | . | 1 | .
COc1ccc(CN(CCN2CCOCC2)C(=O)c2ccc(F)cc2F)cc1OC | . | . | -4 | .
COc1ccc(C(=O)N2CCN(c3ccc([N+](=O)[O-])c(-n4nc(C)cc4C)c3)CC2)cc1 | 1 | -3 | 12* | 96
Cc1ccc(NC(=O)c2ccccc2)s1 | 2 | -4 | 0 | 95
CCNC(=O)C/C(C)=N/NC(=O)C1CCCCC1 | 2 | -5 | -2 | 49*
SMILES | MsrA inhibitor | MsrA act | SMARCA2 activ | ABCB6 inh 2
CS(=O)(=O)c1nc([N+](=O)[O-])nn1CCCc1ccccc1 | . | 0 | . | 92
Cc1ccc(N2CC(C(=O)Nc3ccncc3)CC2=O)cc1 (centres undefined) | 1 | 3 | -1 | 102
C=CCN(CC#Cc1cccnc1)Cc1ccc(OC)cc1OC | . | . | -2 | .
O=c1c2ccccc2nnn1CSc1nc2ccccc2[nH]1 | 0 | -5 | 14* | 88
COc1ccc(Cn2ccc3ccc(-c4ccc5ccn(Cc6cccc(F)c6)c5c4)cc32)cc1 | . | . | -1 | .
CCCCCCCCN1C(=O)[C@@H](CC(=O)NCCCOC)C[C@@]2(C(=O)OC)C1=C[C@H](C(C)C)O[C@@H]2C1CC1 | . | . | 1 | .
CCC(=O)c1ccc(OCC(=O)OCC(=O)Nc2cccc(S(=O)(=O)N3CCOCC3)c2)cc1 | 0 | -2 | 7.8* | 101
Cc1nc(SCc2ccccc2C#N)n[nH]1 | -2 | -3 | 2 | 96
